# High-throughput results deposited in PubChem BioAssay by National Center for Advancing Translational Sciences (NCATS).
# DRD3 agonist: qHTS of D3 Dopamine Receptor Agonist: qHTS; D3R DiscoveRx beta-arrestin cells, luminescence, 90 min; max activation, %; 410,000 tested, 0.58% active; AID 652048, 2013; in the data active = max activation above about 30%; also: 0% is about no effect
#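 Cells at 1500/well, incubated overnight, then treated with pinned compounds (dopamine as control) for 90 min at 37 degrees C. DiscoveRx reagent added for 30 - 60 minutes at room temperature; luminescence read.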
# D1 antag: Antagonist of Human D 1 Dopamine Receptor: qHTS; D(1A) dopamine receptor (Homo sapiens), P21728; HEK293 TREx D1 cells, calcium flux, dopamine EC80; hits give low values; activity change, negative = inhibition, % at 10 µM; 360,000 tested, 3.2% active; in the data active = activity change below about -30%; also: % is scaled to controls: 0 for no effect and ±100 for the full control effect
# Target sequence (P21728 whole entry, looked up): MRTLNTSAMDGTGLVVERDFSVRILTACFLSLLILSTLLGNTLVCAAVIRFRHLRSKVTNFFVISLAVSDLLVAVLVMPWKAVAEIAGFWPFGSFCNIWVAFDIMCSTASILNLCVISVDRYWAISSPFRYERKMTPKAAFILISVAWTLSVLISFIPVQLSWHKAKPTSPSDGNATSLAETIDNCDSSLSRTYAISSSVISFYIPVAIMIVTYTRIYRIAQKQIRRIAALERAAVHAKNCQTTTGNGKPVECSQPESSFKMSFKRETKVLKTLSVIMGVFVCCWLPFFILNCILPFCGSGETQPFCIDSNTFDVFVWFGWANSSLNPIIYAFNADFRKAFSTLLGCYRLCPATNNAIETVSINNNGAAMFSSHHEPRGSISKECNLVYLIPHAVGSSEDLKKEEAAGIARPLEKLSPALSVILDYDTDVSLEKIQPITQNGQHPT
#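 Antagonism measured as reduced calcium response to an EC80 dopamine addition following 180 s compound pre-read; cells were inducible HEK293 Trex D1 plated overnight at 30 C, read kinetically at 1 cycle/sec.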
# DRD3 antagonist: qHTS of D3 Dopamine Receptor Antagonist: qHTS. D(3) dopamine receptor (Homo sapiens), P35462. D3R cells, DiscoveRx beta-arrestin luminescence, antagonist mode; hits give low values. max response, negative = inhibition, %. 360,000 tested, 2.5% active. AID 652054, 2013; in the data active = max response below about -50%; inconclusive = no clear call, values can overlap the other calls; also: % is scaled to controls: 0 for no effect and ±100 for the full control effect
#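 Cells plated overnight at 1500 cells/well, then exposed to library compounds with dopamine controls for 90 minutes at 37 degrees C. DiscoveRx reagent added for 30–60 minutes at room temperature; luminescence read, quantitative HTS format.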
# D1 ag: Allosteric Agonists of the Human D1 Dopamine Receptor: qHTS. D(1A) dopamine receptor (Homo sapiens), P21728. HEK293 T-REx D1 cells, calcium flux, agonist mode. activation, % at 2 µM. 360,000 tested, 1% active; in the data active = activation above about 30%; also: 0% is about no effect
#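 Tetracycline-induced HEK293 TREx D1 cells, force-coupled to calcium signalling, were dye-loaded with a no-wash calcium kit. Compound was pin-added after a 10 s baseline. Fluorescence was read kinetically at 1 cycle/s for 180 s, with calcium rises flagged as agonism.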
# D1 PAM: Potentiators of Human D1 Dopamine Receptor: qHTS; D(1A) dopamine receptor (Homo sapiens), P21728; HEK293 TREx D1 cells, calcium flux, dopamine EC20 potentiation; potentiation, % at 10 µM; 360,000 tested, 0.036% active; in the data active = potentiation above about 30%; also: 0% is about no effect
# An asterisk follows results filed as active; u = inconclusive; x = no result shown. Sampled rows, rich in hits. Any-hit rate of the full collection: about 6%.
SMILES,DRD3 agonist,D1 antag,DRD3 antagonist,D1 ag,D1 PAM
COc1ccc(/C=C\c2onc(C)c2S(=O)(=O)N2CCC(C(=O)Nc3cccc(Cl)c3)CC2)cc1,61.6*,-27.0,x,3.1,-0.1
N#Cc1ccsc1NC(=O)c1ccc(Cl)c([N+](=O)[O-])c1,-10.8,-37.8*,18.2,39.2*,-1.4
COc1cc(CNCc2cccnc2)ccc1OCc1ccccc1,-8.7,4.3,2.1,13.8,-1.9
CCN(CC)CCn1c(=N)n(CC(=O)c2ccc(Br)s2)c2ccccc21,-24.3,-11.8,-73.2*,13.1,-12.5
O=C(O)c1cccc(-c2ccc(/C=c3/sc4nc5ccccc5n4c3=O)o2)c1,0.9,-17.5,12.7,39.4*,-10.4
CC(Nc1nc(-c2ccncc2)nc2ccccc12)c1ccccc1 (stereo not given),-1.0,2.1,-12.8,0.9,-5.8
CC(=O)Nc1cccc(NC(=O)C(=O)NCCc2sc(-c3ccccc3)nc2C)c1,0.9,-40.0*,x,9.1,-5.7
COCCC1CCCCN1C(=O)c1cc(COc2ccc(-n3cncn3)cc2)on1 (stereo not given),1.0,-63.7*,4.1,17.5,-8.9
Cc1ccc(N2CCN(CC(O)COC3CCCCC3)CC2)cc1 (stereo not given),-13.0,-8.6,-89.6*,2.7,-2.5
Cc1c(Cl)cccc1NC(=O)CSc1ncnc2c1sc1ccccc12,3.6,18.0,x,-1.3,-1.2
COc1ccc(CNC(=O)CCc2c(C)c3cc4c(C)coc4cc3oc2=O)cc1,-13.0,-14.1,x,6.8,-0.5
O=C(NCc1ccc(-c2csnn2)cc1)c1cc(Cl)cc(Cl)c1,-5.9,-18.5,0.0,4.1,-4.3
Oc1ccc(C[C@H]2CNCCN2CCc2cc(C(F)(F)F)cc(C(F)(F)F)c2)cc1,-8.4,18.9,0.1,18.7,-6.7
Cc1nc(C)c(C(=O)OCC(=O)NCCc2ccc(F)cc2)s1,-0.1,-4.4,-0.2,2.7,-3.0
CCN(CC)S(=O)(=O)c1ccc(NC(=O)c2ccc(N(C)S(C)(=O)=O)cc2)cc1,2.6,-35.9*,1.4,8.2,-12.1
CC(=O)c1c(C)oc2ccc(OCc3ccccc3)cc12,-2.6,7.2,-2.9,3.1,3.0
O=c1c2c(nc3nc(NCc4ccccc4Cl)[nH]n13)CCC2,x,-36.0*,x,2.2,-0.8
C=CCn1cc([N+](=O)[O-])nc1C,-1.9,-31.0*,-17.8,0.6,-3.4
Cc1ccc2nc(N3CCN(C(=O)c4ccc(F)cc4)CC3)c(C#N)cc2c1,7.3,-46.4*,-4.6,-2.8,0.5
C=CCNC(=O)/C(C#N)=C\c1cc(Cl)c(O)c(OCC)c1,-6.6,-0.1,32.8,13.1,-7.8
CN(C)S(=O)(=O)c1ccc(NC(=O)C2COc3ccccc3O2)cc1 (stereo not given),3.2,1.1,12.9,4.3,-4.1
Cc1cc(OCCCCCN2CCCC2)ccc1Cl,-28.0,x,-25.5,13.7,-5.4
CCCOc1cccc(NC(=O)c2c(-c3ccccc3Cl)noc2C)c1,3.7,0.1,x,2.3,-5.2
Cc1cc(C)c2[nH]c(=O)c(CN(Cc3cccs3)C(=S)NCc3ccco3)cc2c1,-2.2,16.0,11.0,8.9,0.8
O=[N+]([O-])c1cc(-c2nc(-c3ccccc3)no2)ccc1N1CCOCC1,4.9,-18.5,x,-1.5,-2.8
Brc1ccc(C2Nc3cccc4cccc(c34)N2)cc1,-12.2,x,-63.3*,x,x
Cc1ccc(Cl)cc1N1CCN(CC(O)COC(C)C)CC1 (stereo not given),-13.9,4.3,-79.2*,3.9,-1.9
Cc1cccc(N2CCN(C(=O)c3cc4c(=O)n(C)c5ccccc5c4s3)CC2C)c1 (stereo not given),7.5,-13.7,x,-1.2,-0.9
COC(=O)c1ccccc1NC(=O)C1CCCN(c2nnc(C)c3c(C)n(-c4ccccc4)nc23)C1 (stereo not given),1.2,2.2,x,0.5,-2.5
Cc1ccc(C)c(N2CCN(S(=O)(=O)c3cc(-c4cc(C)no4)ccc3C)CC2)c1,2.7,0.9,x,3.9,-0.6
